Measurements as given in PubChem BioAssay (EPA / NIEHS).
Some structures have more than one record in an assay (separate samples or runs), and their calls can disagree. The source made the active and inactive calls. The calls were made as follows: active = hit-call score of the fitted dose curve at least 0.9, where 1 is the maximum; inactive = score below 0.9.

Key:
[1] = read-out: Urokinase-type plasminogen activator receptor (uPAR), PLAUR (gene 5329); experiment: BSK_BE3C_uPAR: BioMAP Diversity Plus: BE3C Assay for Urokinase-type plasminogen activator receptor (uPAR) Biomarker Activity (AID 2283039); conditions: primary human bronchial epithelial cells; actives raise or lower the signal
How it was run: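 Primary human bronchial epithelial cells dosed for 24 h; uPAR quantified by ELISA with bidirectional fitting against DMSO. Overt cytotoxicity assessed in parallel cultures by SRB total-protein staining (0.1% SRB, 560 nm).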

[2] = read-out: Interleukin-6 (IL6), IL6 (gene 3569); experiment: BSK_CASM3C_IL6: BioMAP Diversity Plus: CASM3C Assay for Interleukin-6 (IL6) Biomarker Activity for (AID 2283040); conditions: primary human coronary artery smooth muscle cells; actives raise or lower the signal
[3] = read-out: Tissue plasminogen activator (tPA), PLAT (gene 5327); experiment: BSK_BE3C_tPA: BioMAP Diversity Plus: BE3C Assay for Tissue plasminogen activator (tPA) Biomarker Activity (AID 2283041); conditions: primary human bronchial epithelial cells; actives raise or lower the signal
How it was run: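 Primary human bronchial epithelial cells in the BE3C system, exposed to compound for 24 h. tPA was quantified by ELISA; DMSO served as baseline, with gain or loss of signal fitted. Cytotoxicity checked in parallel cultures by SRB total-protein staining.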

[4] = read-out: Interleukin-8 (IL8), CXCL8 (gene 3576); experiment: BSK_CASM3C_IL8: BioMAP Diversity Plus: CASM3C Assay for Interleukin-8 (IL8) Biomarker Activity (AID 2283042); conditions: primary human coronary artery smooth muscle cells; actives raise or lower the signal;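 also: IL-8 protein level quantified by ELISA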
[5] = read-out: Human Leukocyte Antigen - DR isotype (HLADR), HLA-DRA (gene 3122); experiment: BSK_CASM3C_HLADR: BioMAP Diversity Plus: CASM3C Assay for Human Leukocyte Antigen - DR isotype (HLADR) Biomarker Activity (AID 2283043); conditions: primary human coronary artery smooth muscle cells; actives raise or lower the signal;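 also: cell-surface HLA-DR protein level quantified by ELISA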
[6] = read-out: Macrophage colony-stimulating factor (MCSF), CSF1 (gene 1435); experiment: BSK_CASM3C_MCSF: BioMAP Diversity Plus: CASM3C Assay for Macrophage colony-stimulating factor (MCSF) Biomarker Activity (AID 2283044); conditions: primary human coronary artery smooth muscle cells; actives raise or lower the signal;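 also: M-CSF protein amount quantified by ELISA after 24 h exposure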
[7] = read-out: Low-density lipoprotein receptor (LDLR), LDLR (gene 3949); experiment: BSK_CASM3C_LDLR: BioMAP Diversity Plus: CASM3C Assay for Low-density lipoprotein receptor (LDLR) Biomarker Activity (AID 2283045); conditions: primary human coronary artery smooth muscle cells; actives raise or lower the signal;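 also: LDLR protein level on the cell surface quantified by ELISA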
[8] = read-out: Monocyte Chemoattractant Protein-1 (MCP1), CCL2 (gene 6347); experiment: BSK_CASM3C_MCP1: BioMAP Diversity Plus: CASM3C Assay for Monocyte Chemoattractant Protein-1 (MCP1) Biomarker Activity (AID 2283046); conditions: primary human coronary artery smooth muscle cells; actives raise or lower the signal;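 also: MCP-1 level quantified by ELISA 24 h after dosing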
[9] = BSK_CASM3C_Proliferation: Cell Proliferation Assessment in the BioMAP Diversity Plus: CASM3C Assay (AID 2283047); conditions: primary human coronary artery smooth muscle cells;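 also: sulforhodamine B total protein stain as relative cell number at 560 nm; sub-confluent cells exposed 48 h before staining; fitted both ways against DMSO so gain or loss of cell number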
[10] = read-out: Monokine induced gamma interferon (MIG), CXCL9 (gene 4283); experiment: BSK_CASM3C_MIG: BioMAP Diversity Plus: CASM3C Assay for Monokine induced gamma interferon (MIG) Biomarker Activity (AID 2283048); conditions: primary human coronary artery smooth muscle cells; actives raise or lower the signal;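 also: MIG protein level measured by ELISA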

Measured: AC50

O=C(O)C=CC(F)(C(F)(F)F)C(F)(F)F
inactive: all assays above

Nc1cc2c3c(c1)C(c1ccccc1)=N[C@@H](NC(=O)c1cccnc1)C(=O)N3CC2
inactive: all assays above

CCCCN(CCCC)SN(C)C(=O)Oc1cccc2c1OC(C)(C)C2
active: [5] 29.1 µM | [6] 11.4 µM | [7] 36.6 µM | [9] 27.1 µM
inactive: all other assays above

[N-]=[N+]=[N-]
inactive: all assays above

OCC(F)(F)OC(F)(F)C(F)(F)OC(F)(F)C(F)(F)OC(F)(F)CO
inactive: [1] | [2] | [3] | [4] | [5] | [6] | [7] | [8] | [9] | [10]
active: [9] 47.2 µM

CCC(C)(C)c1ccc(O)cc1
inactive: all assays above

CCOc1ccc(C(C)(C)COCc2cccc(Oc3ccccc3)c2)cc1
active: [3] 0.668 µM
inactive: all other assays above

N#Cc1cc([N+](=O)[O-])ccc1N
inactive: all assays above

O=[N+]([O-])c1ccccc1
inactive: all assays above

CCOP(=S)(OCC)SCSCC
inactive: all assays above

CC(Cc1ccc(OCC(=O)O)cc1)NCC(O)c1csc(C(F)(F)F)n1 (stereo unspecified)
inactive: all assays above

CN(C)C(=O)Cl
inactive: all assays above

O=C(O)C(F)(F)C(F)(F)C(=O)O
inactive: all assays above

O=c1ssc(Cl)c1Cl
active: [1] 12.2 µM | [2] 4.33 µM | [3] 7.68 µM | [5] 3.54 µM | [6] 5.46 µM | [8] 5.7 µM | [9] 1.69 µM | [10] 24.4 µM
inactive: [4] | [7]

CC(O)C(F)(F)C(F)(F)F (stereo unspecified)
inactive: all assays above

CC(C)(C)c1ccc(O)cc1
inactive: all assays above

CCC1(c2ccccc2)C(=O)N=C(O)NC1=O (stereo unspecified)
inactive: all assays above

CC(C)(C)OOC(C)(C)C
inactive: all assays above

O=C(O)C1C(C(=O)O)C2(Cl)C(Cl)=C(Cl)C1(Cl)C2(Cl)Cl (stereo unspecified)
inactive: all assays above

COP(=O)(O)OC
inactive: all assays above

CCNc1nc(Cl)nc(NC(C)(C)C)n1
active: [9] 4.52 µM
inactive: all other assays above
